In the supplement of paper PMC10849652:
Targets with a hit are over-represented here; the source holds about 7,900 in all. About 0.6% of all pairs of compound and target were hits. Unmarked numbers belong to inactive results.

Key:
Assay in all cases: log2 fold change, soluble protein after heating vs DMSO (PISA); higher = thermal stabilisation; K562 cells, 10 uM, 30 min; active = over 0.2 and 3.5 SD of the protein, either way, in both replicates (recomputed)
[1] = compound: CS(=O)(=O)c1ccc(-c2cnc(N)c(C(=O)Nc3ccccc3)n2)cc1
Outline: (§1)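 K562 cells at 2×10^6 cells/mL were given 10 μM compound for 30 min. Aliquots then went through 3 min of heating across 48°C-58°C, were pooled, and were extracted in PBS with 0.5% NP-40 at 4°C, and the supernatant after 21,000xg for 90 min was quantified by TMTpro 16plex LC-MS/MS with channel sums equalised. Thermal stability relative to control samples, from duplicates, is given as log2 fold change.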

crizotinib = compound: C[C@@H](Oc1cc(-c2cnn(C3CCNCC3)c2)cnc1N)c1c(Cl)ccc(F)c1Cl [crizotinib]
Outline: as §1

[2] = compound: C[C@@H]1COCCN1C2=NC(=NC(=C2)C3(CC3)S(=O)(=O)C)C4=C5C=CNC5=CC=C4
Outline: as §1

[3] = compound: C[C@H](C1=CC=C(C=C1)C(=O)NC2=C3C=CNC3=NC=C2)N
Outline: as §1

duvelisib = compound: C[C@H](Nc1ncnc2nc[nH]c12)c1cc2cccc(Cl)c2c(=O)n1-c1ccccc1 [duvelisib]
Outline: as §1

gandotinib = compound: Cc1cc(Nc2cc(CN3CCOCC3)c3nc(C)c(Cc4ccc(Cl)cc4F)n3n2)n[nH]1 [gandotinib]
Outline: as §1

tozasertib = compound: Cc1cc(Nc2cc(N3CCN(C)CC3)nc(Sc3ccc(NC(=O)C4CC4)cc3)n2)n[nH]1 [tozasertib]
Outline: as §1

[4] = compound: Cc1cc(SCc2sc(-c3ccc(C(F)(F)F)cc3)nc2C)ccc1OCC(=O)O
Outline: as §1

doramapimod = compound: Cc1ccc(-n2nc(C(C)(C)C)cc2NC(=O)Nc2ccc(OCCN3CCOCC3)c3ccccc23)cc1 [doramapimod]
Outline: as §1

ispinesib = compound: Cc1ccc(C(=O)N(CCCN)[C@@H](c2nc3cc(Cl)ccc3c(=O)n2Cc2ccccc2)C(C)C)cc1 [ispinesib]
Outline: as §1

bafetinib = compound: Cc1ccc(NC(=O)c2ccc(CN3CC[C@H](N(C)C)C3)c(C(F)(F)F)c2)cc1Nc1nccc(-c2cncnc2)n1 [bafetinib]
Outline: as §1

[5] = compound: Cc1cccc(CC(=O)N2CCc3c2ccc(-c2cn(C)c4ncnc(N)c24)c3F)n1
Outline: as §1

nilotinib = compound: Cc1cn(-c2cc(NC(=O)c3ccc(C)c(Nc4nccc(-c5cccnc5)n4)c3)cc(C(F)(F)F)c2)cn1 [nilotinib]
Outline: as §1

[6] = compound: Cc1nc(Nc2n[nH]c3c2CN(C(=O)N[C@H](CN(C)C)c2ccccc2)C3(C)C)c2sccc2n1
Outline: as §1

dasatinib = compound: Cc1nc(Nc2ncc(C(=O)Nc3c(C)cccc3Cl)s2)cc(N2CCN(CCO)CC2)n1 [dasatinib]
Outline: as §1

[7] = compound: Cc1ncc(-c2ccnc(Nc3ccc(S(C)(=O)=O)cc3)n2)n1C(C)C
Outline: as §1

[8] = compound: Cn1cc(-c2ccc3c(c2)CCN3C(=O)Cc2cccc(C(F)(F)F)c2)c2c(N)ncnc21
Outline: as §1

[9] = compound: Cn1cc(-c2ccc3nnc(C(F)(F)c4ccc5ncccc5c4)n3n2)cn1
Outline: as §1

tipifarnib = compound: Cn1cncc1[C@@](N)(c1ccc(Cl)cc1)c1ccc2c(c1)c(-c1cccc(Cl)c1)cc(=O)n2C [tipifarnib]
Outline: as §1

mubritinib = compound: FC(F)(F)c1ccc(/C=C/c2nc(COc3ccc(CCCCn4ccnn4)cc3)co2)cc1 [mubritinib]
Outline: as §1

Chain of UniProt Q8WUA2 (Q8WUA2 whole entry, looked up): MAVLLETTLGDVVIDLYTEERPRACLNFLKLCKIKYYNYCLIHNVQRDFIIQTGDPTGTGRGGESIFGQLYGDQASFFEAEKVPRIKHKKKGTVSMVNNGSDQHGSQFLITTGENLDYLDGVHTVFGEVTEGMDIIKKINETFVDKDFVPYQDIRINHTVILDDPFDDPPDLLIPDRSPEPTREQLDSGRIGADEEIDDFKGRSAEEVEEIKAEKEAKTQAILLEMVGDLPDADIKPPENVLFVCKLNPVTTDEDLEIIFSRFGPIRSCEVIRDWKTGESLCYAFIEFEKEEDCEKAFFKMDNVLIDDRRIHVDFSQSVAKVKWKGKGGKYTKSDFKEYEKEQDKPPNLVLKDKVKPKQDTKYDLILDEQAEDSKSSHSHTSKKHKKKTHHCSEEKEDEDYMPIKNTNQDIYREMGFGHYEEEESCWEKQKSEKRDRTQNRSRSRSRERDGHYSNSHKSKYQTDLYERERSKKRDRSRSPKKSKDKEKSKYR
Chain of UniProt Q8NBL1 (Q8NBL1 whole entry, looked up): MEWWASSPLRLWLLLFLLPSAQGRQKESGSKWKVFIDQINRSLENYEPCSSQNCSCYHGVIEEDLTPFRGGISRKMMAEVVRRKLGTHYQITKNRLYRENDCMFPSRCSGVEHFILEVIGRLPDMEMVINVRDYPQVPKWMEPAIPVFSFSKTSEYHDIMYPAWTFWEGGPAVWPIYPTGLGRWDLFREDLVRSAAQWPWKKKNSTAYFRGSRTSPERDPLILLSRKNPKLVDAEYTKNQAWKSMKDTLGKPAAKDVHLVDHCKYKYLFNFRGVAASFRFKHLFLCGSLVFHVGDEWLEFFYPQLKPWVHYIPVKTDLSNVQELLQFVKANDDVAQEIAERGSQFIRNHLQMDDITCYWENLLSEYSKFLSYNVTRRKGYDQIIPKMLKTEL
Chain of UniProt Q9P2B2 (Q9P2B2 whole entry, looked up): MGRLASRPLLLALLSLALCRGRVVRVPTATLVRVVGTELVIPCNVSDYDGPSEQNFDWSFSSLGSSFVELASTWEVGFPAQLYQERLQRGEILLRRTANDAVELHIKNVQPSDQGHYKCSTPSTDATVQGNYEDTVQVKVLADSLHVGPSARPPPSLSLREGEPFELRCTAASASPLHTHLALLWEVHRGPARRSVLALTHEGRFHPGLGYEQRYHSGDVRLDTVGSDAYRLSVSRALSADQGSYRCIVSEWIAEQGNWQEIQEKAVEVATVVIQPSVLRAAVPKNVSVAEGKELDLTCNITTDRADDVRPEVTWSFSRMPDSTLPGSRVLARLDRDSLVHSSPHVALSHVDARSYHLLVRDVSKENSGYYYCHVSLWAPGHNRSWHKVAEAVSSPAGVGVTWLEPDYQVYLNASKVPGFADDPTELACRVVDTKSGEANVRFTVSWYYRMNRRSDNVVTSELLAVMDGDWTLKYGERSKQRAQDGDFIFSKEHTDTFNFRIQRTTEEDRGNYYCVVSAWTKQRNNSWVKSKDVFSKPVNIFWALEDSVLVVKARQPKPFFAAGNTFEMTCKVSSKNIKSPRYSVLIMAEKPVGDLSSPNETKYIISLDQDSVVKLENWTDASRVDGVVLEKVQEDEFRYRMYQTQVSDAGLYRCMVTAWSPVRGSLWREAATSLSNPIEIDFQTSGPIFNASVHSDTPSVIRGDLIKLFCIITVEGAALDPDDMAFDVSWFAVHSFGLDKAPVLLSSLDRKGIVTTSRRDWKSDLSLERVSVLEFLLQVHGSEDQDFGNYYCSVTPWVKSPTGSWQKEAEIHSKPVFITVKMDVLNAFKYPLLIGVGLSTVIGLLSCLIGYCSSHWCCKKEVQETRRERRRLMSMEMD
Chain of UniProt Q5VTL8 (Q5VTL8 whole entry, looked up): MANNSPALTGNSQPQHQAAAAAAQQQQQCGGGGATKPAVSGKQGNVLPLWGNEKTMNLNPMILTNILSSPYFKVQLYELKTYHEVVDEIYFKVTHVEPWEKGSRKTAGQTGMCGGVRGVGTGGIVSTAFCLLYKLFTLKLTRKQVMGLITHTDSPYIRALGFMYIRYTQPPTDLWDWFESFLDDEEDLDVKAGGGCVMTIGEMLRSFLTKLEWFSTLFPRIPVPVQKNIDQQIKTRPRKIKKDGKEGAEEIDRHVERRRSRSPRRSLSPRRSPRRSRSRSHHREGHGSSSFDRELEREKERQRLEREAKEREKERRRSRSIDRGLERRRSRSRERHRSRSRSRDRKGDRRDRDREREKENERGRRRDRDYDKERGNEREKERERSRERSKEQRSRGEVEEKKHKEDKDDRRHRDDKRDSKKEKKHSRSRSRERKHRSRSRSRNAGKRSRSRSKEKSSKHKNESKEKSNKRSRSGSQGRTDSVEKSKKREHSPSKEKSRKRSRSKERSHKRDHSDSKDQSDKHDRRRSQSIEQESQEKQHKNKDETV
Chain of UniProt O43741 (O43741 whole entry, looked up): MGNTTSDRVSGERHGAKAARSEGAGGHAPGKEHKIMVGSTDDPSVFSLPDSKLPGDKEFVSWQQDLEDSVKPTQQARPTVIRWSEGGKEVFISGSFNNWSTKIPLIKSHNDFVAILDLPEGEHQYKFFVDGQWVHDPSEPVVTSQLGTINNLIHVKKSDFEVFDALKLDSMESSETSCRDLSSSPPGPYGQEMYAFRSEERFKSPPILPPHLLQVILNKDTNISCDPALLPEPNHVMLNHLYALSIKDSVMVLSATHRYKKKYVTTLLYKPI
Chain of UniProt P53609 (P53609 whole entry, looked up): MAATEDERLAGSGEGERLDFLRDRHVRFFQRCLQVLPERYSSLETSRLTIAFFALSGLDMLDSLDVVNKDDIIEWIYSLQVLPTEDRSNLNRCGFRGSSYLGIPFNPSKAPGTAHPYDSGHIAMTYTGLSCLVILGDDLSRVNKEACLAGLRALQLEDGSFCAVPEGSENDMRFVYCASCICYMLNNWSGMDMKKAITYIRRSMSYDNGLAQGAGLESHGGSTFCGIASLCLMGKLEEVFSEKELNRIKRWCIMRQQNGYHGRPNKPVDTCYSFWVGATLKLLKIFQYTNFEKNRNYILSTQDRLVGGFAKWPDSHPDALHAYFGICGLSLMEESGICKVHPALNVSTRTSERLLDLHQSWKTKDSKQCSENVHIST
Chain of UniProt P62333 (P62333 whole entry, looked up): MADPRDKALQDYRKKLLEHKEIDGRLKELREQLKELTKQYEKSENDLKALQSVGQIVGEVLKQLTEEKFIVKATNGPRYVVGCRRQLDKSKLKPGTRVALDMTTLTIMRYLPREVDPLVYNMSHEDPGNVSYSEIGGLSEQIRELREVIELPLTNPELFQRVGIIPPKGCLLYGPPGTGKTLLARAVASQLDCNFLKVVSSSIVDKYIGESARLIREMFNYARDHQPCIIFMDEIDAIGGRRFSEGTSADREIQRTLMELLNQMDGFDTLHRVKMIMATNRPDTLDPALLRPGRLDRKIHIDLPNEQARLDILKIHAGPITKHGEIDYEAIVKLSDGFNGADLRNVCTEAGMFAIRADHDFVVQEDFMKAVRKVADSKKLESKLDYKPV
Chain of UniProt Q15185 (Q15185 whole entry, looked up): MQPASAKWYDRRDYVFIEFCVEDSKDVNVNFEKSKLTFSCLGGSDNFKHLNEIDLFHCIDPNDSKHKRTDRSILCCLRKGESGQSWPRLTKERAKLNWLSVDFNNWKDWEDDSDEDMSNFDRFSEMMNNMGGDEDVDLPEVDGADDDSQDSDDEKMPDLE
Chain of UniProt Q969N2 (Q969N2 whole entry, looked up): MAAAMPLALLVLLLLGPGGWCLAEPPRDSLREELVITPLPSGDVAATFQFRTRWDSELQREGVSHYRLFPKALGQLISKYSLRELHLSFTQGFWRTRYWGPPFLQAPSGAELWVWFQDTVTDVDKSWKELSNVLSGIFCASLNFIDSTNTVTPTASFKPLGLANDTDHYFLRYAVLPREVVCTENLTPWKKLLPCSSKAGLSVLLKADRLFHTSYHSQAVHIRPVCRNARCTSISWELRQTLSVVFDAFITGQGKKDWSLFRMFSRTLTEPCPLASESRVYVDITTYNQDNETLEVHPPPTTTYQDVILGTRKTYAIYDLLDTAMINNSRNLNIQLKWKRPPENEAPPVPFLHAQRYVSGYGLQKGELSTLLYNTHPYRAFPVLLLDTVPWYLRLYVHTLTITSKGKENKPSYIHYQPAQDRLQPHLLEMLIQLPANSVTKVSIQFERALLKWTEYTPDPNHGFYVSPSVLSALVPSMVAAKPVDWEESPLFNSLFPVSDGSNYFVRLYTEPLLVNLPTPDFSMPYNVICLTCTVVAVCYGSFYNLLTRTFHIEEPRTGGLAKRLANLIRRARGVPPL
Chain of UniProt Q15008 (Q15008 whole entry, looked up): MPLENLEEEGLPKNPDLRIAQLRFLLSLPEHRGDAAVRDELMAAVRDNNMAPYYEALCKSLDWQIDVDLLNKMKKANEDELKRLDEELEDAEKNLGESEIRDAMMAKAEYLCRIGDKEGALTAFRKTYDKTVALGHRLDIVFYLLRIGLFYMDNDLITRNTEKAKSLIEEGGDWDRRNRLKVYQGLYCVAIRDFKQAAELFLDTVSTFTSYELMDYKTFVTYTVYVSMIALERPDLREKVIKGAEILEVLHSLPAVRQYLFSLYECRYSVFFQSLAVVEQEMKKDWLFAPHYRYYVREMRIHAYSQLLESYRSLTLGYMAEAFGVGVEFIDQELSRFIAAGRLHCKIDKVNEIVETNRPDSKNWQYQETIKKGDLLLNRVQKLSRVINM
Chain of UniProt Q9Y3C6 (Q9Y3C6 whole entry, looked up): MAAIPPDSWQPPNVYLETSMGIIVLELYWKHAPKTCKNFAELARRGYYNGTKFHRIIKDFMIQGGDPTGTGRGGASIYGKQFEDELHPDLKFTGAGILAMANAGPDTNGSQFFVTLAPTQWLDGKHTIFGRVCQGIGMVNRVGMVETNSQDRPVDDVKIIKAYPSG
Chain of UniProt O95997 (O95997 whole entry, looked up): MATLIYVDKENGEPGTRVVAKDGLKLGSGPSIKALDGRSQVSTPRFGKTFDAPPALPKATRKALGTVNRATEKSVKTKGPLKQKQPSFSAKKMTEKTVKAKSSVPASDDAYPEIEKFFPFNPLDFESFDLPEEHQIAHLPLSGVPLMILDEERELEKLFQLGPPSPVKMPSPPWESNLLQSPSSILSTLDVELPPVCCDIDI

| Target | log2 fold change [1] | log2 fold change (crizotinib) | log2 fold change [2] | log2 fold change [3] | log2 fold change (duvelisib) | log2 fold change (gandotinib) | log2 fold change (tozasertib) | log2 fold change [4] | log2 fold change (doramapimod) | log2 fold change (ispinesib) | log2 fold change (bafetinib) | log2 fold change [5] | log2 fold change (nilotinib) | log2 fold change [6] | log2 fold change (dasatinib) | log2 fold change [7] | log2 fold change [8] | log2 fold change [9] | log2 fold change (tipifarnib) | log2 fold change (mubritinib) |
| --- | --- | --- | --- | --- | --- | --- | --- | --- | --- | --- | --- | --- | --- | --- | --- | --- | --- | --- | --- | --- |
| PDS5B (UniProt Q9NTI5) | 0.03 | -0.229 | 0.222 | 0.041 | 0.004 | -0.149 | -0.604 (active) | 0.208 | -0.074 | -0.225 | 0.041 | -0.139 | -0.314 | 0.04 | -0.244 | -0.031 | 0.038 | 0.147 | 0.054 | 0.127 |
| PRKAB2 (UniProt O43741) | -0.08 | -0.245 | 0.021 | -0.231 | -0.154 | -0.484 (active) | 0.044 | 0.051 | -0.041 | 0.143 | 0.027 | -0.01 | -0.022 | -0.184 | -0.16 | 0.082 | 0.142 | -0.034 | -0.046 | -0.02 |
| PTGFRN (UniProt Q9P2B2) | 0.068 | 0.057 | 0.063 | -0.003 | 0.122 | -0.023 | -0.101 | -0.065 | 0.001 | 0.165 | -0.061 | -0.04 | 0.087 | 0.024 | 0.046 | 0.048 | 0.038 | 0.009 | 0.032 | 0.065 |
| PGGT1B (UniProt P53609) | 0.093 | 0.04 | 0.002 | -0.05 | 0.046 | -0.011 | 0.006 | -0.143 | -0.028 | 0.043 | -0.069 | -0.024 | -0.007 | -0.059 | 0.075 | 0.009 | -0.027 | 0.004 | 0.134 | 0.062 |
| PPIL1 (UniProt Q9Y3C6) | -0.029 | 0.038 | 0.018 | 0.012 | 0 | 0.045 | -0.01 | 0.014 | 0.031 | -0.089 | 0.024 | -0.002 | -0.029 | 0.046 | -0.042 | 0.073 | -0.063 | -0.022 | -0.088 | 0.01 |
| PRPF38B (UniProt Q5VTL8) | -0.051 | -0.026 | 0.058 | -0.269 (active) | 0.023 | 0.001 | -0.022 | -0.002 | 0.005 | 0.193 | -0.016 | -0.015 | 0.049 | -1.9 (active) | -0.022 | -0.008 | 0.012 | -0.04 | -0.067 | 0.004 |
| PIGT (UniProt Q969N2) | 0.033 | 0.023 | -0.017 | 0.005 | -0.045 | -0.029 | 0.029 | 0.047 | 0.036 | 0 | -0.042 | 0 | -0.029 | 0.046 | -0.031 | -0.028 | -0.011 | 0.003 | -0.029 | -0.037 |
| PARL (UniProt Q9H300) | -0.004 | -0.036 | 0.186 | -0.011 | 0.03 | 0.025 | -0.017 | -0.035 | -0.009 | -0.193 | -0.169 | 0.061 | 0.047 | -0.011 | 0.015 | 0.018 | 0.017 | 0.051 | -0.023 | 0.021 |
| PPIL4 (UniProt Q8WUA2) | -0.022 | -0.013 | 0.027 | -0.01 | 0.025 | 0 | -0.026 | 0.021 | 0.019 | -0.017 | -0.001 | 0.002 | 0.002 | -0.483 (active) | -0.065 | -0.113 | -0.031 | -0.018 | -0.01 | 0.005 |
| PSMD6 (UniProt Q15008) | 0.033 | -0.046 | -0.08 | 0.052 | -0.071 | -0.02 | 0.047 | 0.03 | 0.057 | 0.056 | 0.115 | 0.008 | 0.022 | 0.054 | 0.059 | -0.014 | -0.083 | -0.035 | 0.03 | -0.012 |
| PSMC6 (UniProt P62333) | 0.032 | 0.022 | -0.047 | 0.116 | -0.033 | 0.054 | 0.031 | -0.002 | 0.021 | 0.007 | 0.069 | 0.008 | -0.029 | 0.069 | 0.039 | -0.02 | -0.068 | 0.002 | 0.104 | -0.048 |
| PTGES3 (UniProt Q15185) | 0.047 | 0.066 | 0.068 | -0.101 | 0.03 | -0.049 | 0.063 | 0.086 | -0.118 | 0.015 | -0.05 | 0.028 | -0.044 | -0.089 | -0.142 | -0.042 | 0.034 | 0.039 | -0.119 | -0.091 |
| POGLUT1 (UniProt Q8NBL1) | 0.064 | 0.059 | 0 | 0.241 | -0.021 | -0.011 | 0.004 | 0.037 | 0.029 | 0.087 | 0.009 | 0.122 | -0.001 | 0.03 | 0.024 | -0.049 | -0.022 | -0.073 | 0.048 | -0.046 |
| PTTG1 (UniProt O95997) | -0.093 | -0.012 | -0.085 | -0.044 | 0.068 | -0.108 | -0.015 | 0.021 | 0.076 | -0.034 | 0.062 | 0.021 | -0.025 | -0.011 | 0.031 | -0.116 | 0.024 | -0.066 | -0.013 | 0.033 |
| PSMC5 (UniProt P62195) | 0.025 | 0.001 | -0.07 | 0.057 | -0.028 | 0.017 | 0.04 | 0.036 | 0.028 | -0.007 | 0.078 | 0.035 | -0.041 | 0.035 | 0.033 | -0.014 | -0.113 | -0.006 | 0.09 | -0.014 |
